DT40 TDP1 no CPT = qHTS for Inhibitors of human tyrosyl-DNA phosphodiesterase 1 (TDP1): qHTS in cells in absence of CPT | DT40 Tdp1-/- hTDP1 cells, no CPT, ATP luminescence, 48 h | Potency, µM (top dose mostly 46.2 µM), for the others: at the highest dose activity change, negative = growth inhibition, usual class: inhibitors | 15% of 420,000 active; also: potency is read from the fitted curve at half-maximal effect; % is scaled to controls: 0 for no effect and ±100 for the full control effect; nearly all actives have a fitted effect of over 55% in size
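No-CPT arm: Tdp1-/-;hTDP1 DT40 cells (400/well) plus compounds, incubated ≥48 hr at 37 °C. Readout CellTiter-Glo luminescence.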
IL-1B inflam inh = inflammasome signaling inhibition, IL-1 beta readout; 4.7% of 360,000 active; THP-1 LPS/ATP IL-1B secretion, AlphaLISA, 16 h; active compounds read low; activity change, % at 57.5 µM; in the data active = activity change below about -50%; inconclusive = mostly about -30% to -49%; also: % is scaled to controls: 0 for no effect and ±100 for the full control effect
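Secreted IL-1B measured by AlphaLISA bead assay after 16 h compound exposure of THP-1 cells; compounds (final up to 57.5 uM) added 1 h before LPS (250 ng/mL) and ATP (1.25 mM) stimulation; lower signal means less secretion.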
TDP1 inh = TDP1 (human) enzyme inhibition; Q9NUW8; recombinant TDP1, AlphaScreen DNA substrate cleavage; Potency, µM (top dose mostly 130 µM), without a hit: at the highest dose activity change, negative = inhibition, actives largely listed as inhibitors; 0.28% of 350,000 active; AID 485290; also: potency is read from the fitted curve at half-maximal effect; % is scaled to controls: 0 for no effect and ±100 for the full control effect; nearly all actives have a fitted effect of over 40% in size
Target sequence (Q9NUW8 whole entry, looked up): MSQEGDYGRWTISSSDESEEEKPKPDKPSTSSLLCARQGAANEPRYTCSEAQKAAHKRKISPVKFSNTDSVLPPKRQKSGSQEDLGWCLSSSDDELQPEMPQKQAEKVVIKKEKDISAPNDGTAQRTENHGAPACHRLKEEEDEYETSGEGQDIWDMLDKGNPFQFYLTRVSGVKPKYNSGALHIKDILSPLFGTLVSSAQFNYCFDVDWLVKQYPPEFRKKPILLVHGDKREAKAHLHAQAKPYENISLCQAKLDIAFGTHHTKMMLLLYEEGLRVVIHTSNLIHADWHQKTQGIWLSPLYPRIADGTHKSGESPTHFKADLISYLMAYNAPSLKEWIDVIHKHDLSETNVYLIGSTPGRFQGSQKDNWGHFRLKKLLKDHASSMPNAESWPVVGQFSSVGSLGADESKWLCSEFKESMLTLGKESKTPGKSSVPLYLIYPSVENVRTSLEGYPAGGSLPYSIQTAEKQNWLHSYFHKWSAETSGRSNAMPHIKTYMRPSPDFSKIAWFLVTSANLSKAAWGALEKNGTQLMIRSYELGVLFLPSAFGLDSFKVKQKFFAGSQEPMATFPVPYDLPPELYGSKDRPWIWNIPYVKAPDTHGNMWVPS
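Signal: AlphaScreen proximity between streptavidin donor and anti-FITC acceptor beads on intact substrate. Reaction: Tdp1 1 nM, substrate 15 nM final, 5 min RT after 15 min compound preincubation.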
HepG2 viability = HepG2 cytotoxicity, counter-screen for TGF-b inhibitors; HepG2 CAGA-GFP viability, ATP luminescence, 18 h; Potency, µM (doses to about 46.1 µM), for the others: at the top dose activity change, negative = cytotoxicity, usual class: cytotoxic; 0.76% of 410,000 active; AID 588856; also: potency is read from the fitted curve at half-maximal effect
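HepG2 CAGA-GFP cells (1000/well, DMEM with 1% FBS) received compound, then TGF-beta at 500 pg/mL final, and were incubated 18 hours at 37 degrees C. Viability was read by CellTiter-Glo luminescence. Media-only wells were set as complete cell-killing and DMSO as no toxicity.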
DT40 TDP1 CPT = growth inhibition of DT40 Tdp1-/-;hTDP1 cells with camptothecin (screen for TDP1 inhibitors); chicken DT40 Tdp1-/-;hTDP1 cells + 20 nM CPT, ATP luminescence, 48 h; Potency, µM (highest dose often 46.2 µM), for the others: at the top dose activity change, negative = growth inhibition, usual class: inhibitors; 12% of 420,000 active; AID 686979; also: potency is read from the fitted curve at half-maximal effect; % is scaled to controls: 0 for no effect and ±100 for the full control effect; nearly all actives have a fitted effect of over 55% in size
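Chicken DT40 Tdp1-/- cells stably complemented with human TDP1 were seeded at 400 cells/well in medium containing 20 nM camptothecin, exposed to pin-transferred compounds, and grown at 37 °C for at least 48 hr. Viability was read as ATP luminescence.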
TGFb SMAD3 inh = TGF-b pathway inhibition; HepG2 CAGA-GFP TGF-b/SMAD3 reporter, GFP fluorescence, 18 h; TGF-beta stimulated, 500 pg/mL final; Potency, µM (series often up to 46.1 µM), for the others: at the top dose activity, negative = inhibition, actives largely listed as inhibitors; 1.2% of 410,000 active; also: potency is read from the fitted curve at half-maximal effect; % is scaled to controls: 0 for no effect and ±100 for the full control effect; nearly all actives have a fitted effect of over 65% in size
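Inhibition was scored as loss of TGF-beta-induced (500 pg/mL final, 18 hours, 37 degrees C) GFP in HEPG2 cells carrying a CAGA-GFP reporter, in DMEM with 1% FBS. Well GFP was summed per cell; Activity was normalised to unstimulated and stimulated DMSO wells, then concentration-response fitting.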
Numbers without * were called inactive; ? = inconclusive; / = no result shown; ! = a repeat was not active; [ ] = remark or other dose. Rows were chosen to be rich in hits. Some 18% of all compounds tested hit in one or more screens of this group. Unless noted, calls follow the shape of the dose curve; as a rule, active = well fitted curve in the direction sought with a large enough effect; inconclusive = small, poorly fitted or top-dose-only effect, or another doubt; inactive = no such curve, though single readings can be large; an effect the other way counts as inactive or inconclusive.

SMILES	DT40 TDP1 no CPT	IL-1B inflam inh	TDP1 inh	HepG2 viability	DT40 TDP1 CPT	TGFb SMAD3 inh
CCOC(=O)Cc1csc(NC(=O)c2cc(C)c(C)s2)n1	23µM*	-9	-1%	-5%	?	?
C[C@@H]1CN([C@@H](C)CO)C(=O)CCCn2cc(nn2)CO[C@H]1CN(C)S(=O)(=O)c1ccc(-c2ccccc2)cc1	6.5µM*	34	/	-11%	9.2µM*	2%
CCOc1ccc(-c2cnc(NCc3cccc4ccccc34)n2CCOC)cc1	4.6µM*	-95*	9%	-39%	?	?
Cc1ccc(-c2cc(C(=O)N/N=C/c3ccccc3O)n[nH]2)o1	5.2µM*	84	3%	-49%	5.2µM*	?
O=C(COCC(=O)Nc1cccc(C(F)(F)F)c1)Nc1cccc(C(F)(F)F)c1	26µM*	?	5%	22µM*	?	-20%
CCOc1cc(S(=O)(=O)NC2CCCCCC2)ccc1F	?	37	-13%	4%	21µM*	?
COc1ccc(NS(=O)(=O)c2cc(C)ccc2NC(=O)c2cc(C)oc2C)cc1	0.58µM*	55	10%	1%	0.92µM*	?
Cn1c(-c2ccc(F)cc2)cnc1NCc1cccc(F)c1	18µM*	-12	6%	-25%	?	-12%
COc1ccccc1OCCCCCNCCO	-9%	-2	2%	-14%	-14%	-37%
CC1CCCCN1S(=O)(=O)c1cnc(Cl)c(Br)c1 (stereo not drawn)	?	-94*	0%	-32%	?	-5%
CC(C)OC(=O)/C(=C\c1ccc2c(c1)c1ccccc1n2C)NC(=O)c1ccccc1	21µM*	-1	4%	6%	21µM*	7%
C/C(=N/NC(=O)CNC(=O)c1ccc2c(c1)OCO2)c1ccc2c(c1)CCCC2	-19%	-50*	3%	5%	8%	-3%
CCOCCCNC(=O)C(c1ccc(OC)cc1)N(Cc1cccs1)C(=O)c1ccc(NC(C)=O)cc1 (stereo not drawn)	12µM*	/	3%	6%	8.2µM*	8%
CC(C)Oc1ccc(C(=O)CCN2CCOCC2)cc1	3.7µM*	1	/	-138%	3.3µM*	?
COC(=O)C1(C(=O)OC)C[C@H](c2cccs2)N(Cc2ccccc2OC)[C@@H]1c1ccc(F)cc1	15µM*	-6	/	/	15µM*	/
Cn1c(=O)c2cc(C(=O)Nc3cccc(C#N)c3)sc2c2ccccc21	2%	/	0%	-34%	?	?
COc1cccc(C(=O)O/N=C(\N)CS(=O)(=O)c2ccccc2)c1	16%	30	5%	-1%	-26%	0%
Cc1ccc(C)c(N2N=C(C(=O)OCc3nnc(-c4ccccc4)o3)CCC2=O)c1	2%	5	/	6%	-5%	-17%
COc1cccc(CNC(=O)c2c(OC)cc(=O)n3c2CCN(C(=O)c2ccccc2Cl)CC3)c1	-8%	/	/	/	1%	/
CCCCC(=O)NC(c1cccc([N+](=O)[O-])c1)c1c(OC(C)=O)ccc2ccccc12 (stereo not drawn)	?	-17	-4%	-35%	?	?
CN1/C(=C\C(=O)Nc2cccc(Cl)c2)C(C)(C)c2ccccc21	23µM*	-72*	3%	-11%	?	?
O=C1N[C@@H](Cc2c[nH]c3ccccc23)COC(=O)[C@H](Cc2ccc(F)cc2)C/C=C\C[C@H]1CC(=O)N(CCO)Cc1ccccc1	16µM*	-21	2%	-8%	13µM*	?
COC(=S)Nc1cccc(C(F)(F)F)c1	-20%	/	5%	13%	2%	-1%
COC(=O)C1=C(C(=O)OC)SC2(S1)C(C(=O)OC)=C(C(=O)OC)SC1=C2c2cccc(C)c2NC1(C)C	23µM*	-7	7%	-11%	9.2µM*	?
O=C(NC1CCCCC1)C(c1cccs1)N(CCCN1CCOCC1)C(=O)c1ccc(-c2ccccc2)[nH]1 (stereo not drawn)	15µM*	0	5%	-22%	?	-23%
SMILES	DT40 TDP1 no CPT	IL-1B inflam inh	TDP1 inh	HepG2 viability	DT40 TDP1 CPT	TGFb SMAD3 inh
O=c1c(S(=O)(=O)c2ccc(Cl)cc2)cn(Cc2cccc(F)c2)c2ccc(F)cc12	?	0	2%	-18%	?	-11%
COc1ccc(N(C(=O)Cc2cccs2)C(C(=O)NC2CCCCC2)c2cccn2C)cc1OC (stereo not drawn)	-18%	-6	13%[56.1 µM]	-15%	-1%	5%
O=C(NCc1ccccc1Cl)[C@H]1CCCN1C(=O)[C@H]1CCCN1C(=O)c1ccc(Cl)cc1	?	1	/	/	?	/
COc1ccc(COC(=O)C2=C(C)NC(=O)NC2c2ccc(F)cc2)cc1 (stereo not drawn)	?	-52*	/	15%	?	-15%
CC(C)[C@H](N)C(=O)N[C@@H](CCC(N)=O)C(=O)NCC(=O)N[C@@H](CCC(=O)O)C(=O)N[C@@H](CCC(=O)O)C(=O)N[C@@H](CO)C(=O)N[C@@H](CC(N)=O)C(=O)N[C@@H](CC(=O)O)C(=O)N[C@@H](CCCCN)C(=O)O	/	/	10%	/	/	/
C(=N\NC1=Nc2cccc3cccc1c23)/c1ccccc1	?	-1	8%	-30%	7%	2%
Cc1c(C=O)ccc(N(C)C)c1C	-11%	/	/	5%	12%	-1%
CCOc1ccc(CNC(=O)c2ccc(NC(=O)c3nsc4ccccc34)cc2)cc1	-16%	/	0%	-29%	?	-4%
O=C(NCCc1ccccc1)c1ccc(CS(=O)Cc2cccc(Cl)c2)o1 (stereo not drawn)	-14%	-16	3%	-7%	-29%	-6%
CC1CN(C(=O)Nc2ccc(C(=O)NCc3ccccc3F)cc2)c2ccccc2S1 (stereo not drawn)	15µM*	/	3%	6%	23µM*	-2%
CCc1nn(CCCC(=O)N2CCN(c3cccc(OC)c3)CC2)c(=O)c2cc3occc3n12	-27%	/	0%	-2%	-19%	-7%
CCOC(=O)[C@]12CCC=C1N(Cc1ccc(Cl)cc1Cl)C(=O)[C@H](CC(=O)N1CCCCC1)C2	?	13	/	/	?	/
CC(C)(C)CC(C)(C)NC(=S)Nc1ccc(S(=O)(=O)N2CCOCC2)cc1	?	-71*	3%	-29%	?	?
Cc1ccc(C(=O)N/C(=C/c2ccccc2F)C(=O)NCCCn2ccnc2)cc1	17%	-24	4%	5%	?	8%
N#C/C(=C\c1cccs1)C(=O)N1CCOCC1	1%	-10	7%	4%	8%	-1%
N#C/C(=C\c1ccc(-c2ccccc2C(=O)O)o1)c1nc2ccccc2[nH]1	15µM*	?	-1%[12.3 µM]	-12%	?	?
